Common to all, as to assay: cell viability relative to vehicle control; higher = less cytotoxic
Details in all cases: 10 µM

In one test the test system is K562. Summed up:
(§1)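 Each screen used CRISPR-edited mutant and wild-type clones from four leukaemia lines. Compounds were acoustically dispensed at a single 10 µM dose, and CellTiter-Glo luminescence was read after 48 h with the supernatant first removed. Viability was analysed in Genedata Screener and given as percent of the on-plate vehicle control.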

The next test relates to MARIMO. The gist of the method:
as §1

The test system of another test is MOLM14. The gist of the method: as §1
For a further test, the system named is OCI-AML2. The gist of the method: as §1

“And” between values parts separate entries of the source, which are not always exact repeats. Equal values may be shown once.

As for `OC(c1ccccc1)(c1ccccc1)C1CCNCC1` [Azacyclonol], the cell viability in the test with K562 (SRSF2 genotype: SRSF2 P95H/wt) was 93.7% and 92.3%; in the test with K562 (SRSF2 genotype: SRSF2 wt/wt), 95.1%; with MARIMO (SRSF2 genotype: SRSF2 P95H/wt), 85.4%; in the test with MARIMO (SRSF2 genotype: SRSF2 wt/wt), 94.4%; in the test on MOLM14 (SRSF2 genotype: SRSF2 P95H/wt), 94.7%; in the test with MOLM14 (SRSF2 genotype: SRSF2 wt/wt), 97.8%. The cell viability in the test on OCI-AML2 (SRSF2 genotype: P95H/wt) was 89%; with OCI-AML2 (SRSF2 genotype: wt/wt), 94.5%.
For the compound `O=C(O)CNC(=O)C1C(=O)N(C2CCCCC2)C(=O)N(C2CCCCC2)C1=O`, the cell viability in the test with K562 (SRSF2 genotype: SRSF2 P95H/wt) was 93.8% and 88.7%; in the test with K562 (SRSF2 genotype: SRSF2 wt/wt), 83.9%; in the test with MARIMO (SRSF2 genotype: SRSF2 P95H/wt) it was 86.5%; in the test on MARIMO (SRSF2 genotype: SRSF2 wt/wt) it was 101%; in the test with MOLM14 (SRSF2 genotype: SRSF2 P95H/wt), 83.8%; in the test on MOLM14 (SRSF2 genotype: SRSF2 wt/wt), 94.1%. Moreover, the cell viability in the test with OCI-AML2 (SRSF2 genotype: P95H/wt) turned out to be 98.8%; with OCI-AML2 (SRSF2 genotype: wt/wt), 98.5%.
As to `CC[C@@H]1CN2CC[C@@]3(C(=O)Nc4ccccc43)[C@@H]2C[C@@H]1/C(=C\OC)C(=O)OC` [Corynoxine], the cell viability is 95.5% and 98.3% in the test on K562 (SRSF2 genotype: SRSF2 P95H/wt); 97.9% with K562 (SRSF2 genotype: SRSF2 wt/wt); 75.2% in the test with MARIMO (SRSF2 genotype: SRSF2 P95H/wt); 69.5% in the test on MARIMO (SRSF2 genotype: SRSF2 wt/wt); 77.1% in the test with MOLM14 (SRSF2 genotype: SRSF2 P95H/wt); 82.5% with MOLM14 (SRSF2 genotype: SRSF2 wt/wt). Besides, the cell viability was 92.9% in the test on OCI-AML2 (SRSF2 genotype: P95H/wt) and 79.2% with OCI-AML2 (SRSF2 genotype: wt/wt).
As to `CCC(C)C(=O)O[C@@H]1[C@@H](OC(C)=O)[C@]2(C)[C@H](C(C)=O)CC[C@@]23O[C@]32CC[C@H]3C[C@@H](O[C@H]4C[C@@H](OC)[C@H](O[C@@H]5O[C@H](C)[C@@H](O)[C@@H](OC)[C@H]5O)[C@@H](C)O4)CC[C@]3(C)[C@@H]12` (some centres not stated) [Tenacissoside H], the cell viability with K562 (SRSF2 genotype: SRSF2 P95H/wt) was 89.8% and 95.2%; with K562 (SRSF2 genotype: SRSF2 wt/wt), 97.7%; with MARIMO (SRSF2 genotype: SRSF2 P95H/wt) it was 96.9%; in the test with MARIMO (SRSF2 genotype: SRSF2 wt/wt) it was 93.2%; in the test with MOLM14 (SRSF2 genotype: SRSF2 P95H/wt), 94.6%; with MOLM14 (SRSF2 genotype: SRSF2 wt/wt), 93.4%. The figures for the cell viability in the test with OCI-AML2 (SRSF2 genotype: P95H/wt) and with OCI-AML2 (SRSF2 genotype: wt/wt) were 98.9% and 96.7%, respectively.

For orientation: cell viability means a read-out of living cells in per cent, often relative to untreated cells.

These data come from the supplement of paper PMC10981050.
